# Compounds without any hit were thinned out: in the full panel of roughly 83,000, 20% have a hit.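 Results are percent growth after 48 hours of single-concentration exposure. 100 means growth as in untreated cells, lower positive values show inhibition; negative values down to -100 show cell death.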 Values without a mark were called inactive. Active and inactive are the calls of the source.
# Tested on: SK-MEL-2 melanoma
# Assay: NCI-60 one-dose screen, 48 h (100 = growth as untreated, 0 = no growth, -100 = all killed)
# Conditions: 1 µM
# Protocol: Growth inhibition of the SK-MEL-2 human tumor cell line is measured as a screen for anti-cancer activity. Cells are grown in 96 well plates and exposed to the test compound for 48 hours. Compounds are tested at a single concentration, which is 10^-5 M for most compounds. The reported endpoint is percent growth (GI% or GIPRCNT), where numbers from 0 - 100% represent growth inhibition, and numbers from -100% - 0 represent cell death. For example, a value of 40 represents 60% growth inhibition. A value of 0 means no net growth occurred over the course of the experiment. A value of -40 indicates 40% of cells at the beginning of the experiment died by the end of the experiment. A value of -100 means all cells are dead at the end of the experiment.
# NCI-60 Human Tumor Cell Lines Screen was performed using the standard one-dose NCI protocol, which is described in more detail at https://dtp.cancer.gov/discovery_development/nci-60/default.htm.
# Compounds with GIPRCNT values below 10 were considered active. Activity score was based on GIPRCNT using the following formula: […]
# Score is 0 for GIPRCNT values of 100 or above, 50 for GIPRCNT values of 0, and 100 for GIPRCNT values of -100.
row,SMILES,growth [%]
1,CC/C(=C(/c1ccc(O)cc1)c1ccc(OCCN(C)C(=O)COCCOCCNC(=O)Cc2ccc3c(c2)CN([C@@H]2CCC(=O)NC2=O)C3=O)cc1)c1ccccc1,95.4
2,CC/C(=C(\c1ccc(O)cc1)c1ccc(OCCN(C)C(=O)CCOCCNC(=O)c2ccc3c(c2)CN([C@@H]2CCC(=O)NC2=O)C3=O)cc1)c1ccccc1,103

# Same assay, conditions: 10 µM
row,SMILES,growth [%]
1,CC/C(=C(/c1ccc(O)cc1)c1ccc(OCCN(C)C(=O)COCCOCCNC(=O)Cc2ccc3c(c2)CN([C@@H]2CCC(=O)NC2=O)C3=O)cc1)c1ccccc1,64.1
2,CC/C(=C(\c1ccc(O)cc1)c1ccc(OCCN(C)C(=O)CCOCCNC(=O)c2ccc3c(c2)CN([C@@H]2CCC(=O)NC2=O)C3=O)cc1)c1ccccc1,101

# Same assay, conditions: 10 µM unless noted
row,SMILES,growth
1,O=C(CSc1nc2sc3c(c2c(=O)n1-c1ccc(Cl)cc1)CCCC3)N/N=C/C=C/c1ccccc1,-29.3% (active)
2,O=C(N/N=C/c1occc1Br)c1[nH]c2ccc(Br)cc2c1-c1ccccc1,-88.8% (active)
3,FC(F)(F)CN1CCN(CCn2c(C(F)(F)F)cc3c(Cl)ncnc32)CC1,-89.4% (active)
4,CC1=NN(C2=NC(=O)C(CC(=O)Nc3ccccc3C(F)(F)F)S2)C(c2ccc(N(C)C)cc2)C1 (stereo not given),65.2%
5,COc1cc(CNC(=O)C[C@H](C)CCC=C(C)C)ccc1OCc1cn(-c2ccccc2F)nn1,78.6%
6,Cc1ccc(N=Nc2c(N)nn3c(-c4cc5cc(Br)ccc5oc4=O)ccnc23)cc1,108%
7,COc1ccc(-c2nc3ccc(-c4nnc(SCc5ccccc5)o4)cc3[nH]2)cc1OC,66.4%
8,COc1ccc(-c2cc(C(=O)N=Nc3c(O)[nH]c4ccc(Cl)cc34)c3ccccc3n2)cc1OC,102%
9,O=C(N/N=C/c1ccc(-c2cccc([N+](=O)[O-])c2)s1)c1[nH]c2ccc(Br)cc2c1-c1ccccc1,84.4%
10,O=C(NNC(=O)c1ccc(OCc2nc3ccc(Cl)cc3[nH]2)cc1)Nc1ccc(Cl)c(C(F)(F)F)c1,109%
11,O=C(N/N=C/c1ccc(Br)o1)c1[nH]c2ccc(Br)cc2c1-c1ccccc1,3.4% (active)
12,CCN1C(=O)N(CC)C2NNC(Sc3c(C(=O)O)c4ccccc4n(CCC(C)C)c3=O)=NC21 (stereo not given),22.3%
13,C=CC(=O)N1CCN(c2ccc3nc4c(nc3c2C(F)(F)F)C(=O)c2ncccc2C4=O)CC1,39.8%
14,CC(C)(C)OC(=O)N1CCC2(CC1)Oc1ccccc1[C@H]1CC(c3ccc(Br)cc3)=NN12,71.9%
15,COc1ccc2c(c1)C(Sc1ccc(Cl)cc1)c1c(nc(N)c(C#N)c1N)O2 (stereo not given),79.5%
16,O=C(c1ccc(O)cc1)C1[C@H](c2ccc(Cl)cc2)[C@@H](c2ccccc2)NC12C(=O)Nc1ccccc12 (stereo not given in full),-72.3% (active)
17,CCCCCCCCCCCCCCCCCC(=O)Nc1ccc(OC)cc1,102%
18,CCCn1c(NC(=O)c2cccc(C(N)=O)c2)nc2cc(CN3CCCCC3)ccc21,115%

row,SMILES,growth
1,COc1cc(NC(=O)CSc2nnc(-c3ccc(-c4nc5ccc(Cl)cc5[nH]4)cc3)o2)cc(OC)c1OC,40.3%
2,O=C(NNC(=O)c1ccc(OCc2nc3ccc(Cl)cc3[nH]2)cc1)Nc1ccc(Cl)c(Cl)c1,72.7%
3,COc1ccc(NC(=O)N/N=C/c2c[nH]c3ccccc23)cc1,-10.7% (active)
4,C[C@@H]1CN(c2ccc3ncc(C#Cc4cncc(C(=O)Nc5ccc(CN6CCN(C)CC6)c(C(F)(F)F)c5)c4)n3n2)C[C@@H](C)O1,-88.4% (active)
5,COc1ccc(S(=O)(=O)Nc2ccc(-c3ccc4c(c3)NC(=O)/C4=C\c3ccc[nH]3)cc2)cc1OC,46.6%
6,N#Cc1ccc(C(=O)CSc2nc3c(c(Nc4ccc(S(N)(=O)=O)cc4)n2)CCC3)cc1,87.4%
7,O=C(O)CC1S/C(=N/N=C/c2nc3ccccc3s2)NC1=O (stereo not given),116%
8,Cc1cc(C2(c3cc(C)c(OCC(O)CNc4c(C)n(C)n(-c5ccccc5)c4=O)cc3C(C)C)OC(=O)c3ccccc32)c(C(C)C)cc1OCC(O)CNc1c(C)n(C)n(-c2ccccc2)c1=O (stereo not given),-5.35% (active)
9,Cc1ccc(C2CC(c3ccc(NC(=O)Nc4ccccc4)cc3)=NN2c2ccc(S(C)(=O)=O)cc2)cc1 (stereo not given),-13.7% (active)
10,ClC(Cn1ncc2c(Nc3cccc(Br)c3)nc(SCCN3CCOCC3)nc21)c1ccc(Br)cc1 (stereo not given),-11.9% (active)
11,NC(=O)c1ccc(-c2ccc3ncnc(N4CCc5cc(F)c(Cl)cc54)c3c2)cn1,95.2%
12,O=C1Nc2cc(-c3ccc(NS(=O)(=O)c4ccc([N+](=O)[O-])cc4)cc3)ccc2/C1=C/c1ccc[nH]1,13.9%
13,O=C1/C(=C/c2cnc(-c3ccccc3)s2)SC(=S)N1Cc1ccc2c(c1)OCO2,72.7%
14,CN(C)c1nc(NCCNS(=O)(=O)c2ccc(C3=Nc4c(N)nc(N)nc4NC(c4ccc(C(F)(F)F)cc4)C3)cc2)nc(N2CCOCC2)n1 (stereo not given),21.8%
15,O=C(CSc1nc2sc3c(c2c(=O)n1-c1ccc(Cl)cc1)CCCC3)NNC(=O)c1ccc(F)cc1,104%
16,Cc1ccc(C(=O)Nc2cc(-n3ccnc3C)cc(C(F)(F)F)c2)cc1C#Cc1cnc2cccnn12,-64.1% (active)
17,COc1ccc(-c2cc(-c3cc(C(C)C)c(O)cc3C)nn2-c2ccc(S(N)(=O)=O)cc2)cc1,54.7%
18,CC(=O)c1c2c(c3ccc4c5ccccc5ccc4n13)C(=O)c1ccccc1C2=O,93.3%

# Source: PubChem BioAssay (NCI)
